Source: PubChem BioAssay AID1159580 (chemical genetic matrix, 2015)
The campaign covered roughly 5,500 compounds. About 2,000 (36%) were called active. About 18% were inconclusive and are not listed. Rule as the data show it: active = normalized growth mostly below about 0.91 (no sharp cut-off); inconclusive = no clear call, values can overlap the other calls; inactive = mostly above about 0.92. The list shows a part of the results.

Assay: chemical genetic growth profiling, strain panel (AID 1159580);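 also: tested at 20 µM; growth read once vehicle control cultures reached saturation at 30 °C; 1 = growth at the plate median or of vehicle wells; lower values mean less growth of the strain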
Settings: growth OD
[1] = S. cerevisiae deletion strains, locus YHR030C, strain SLT2, hits give low values

Measured: normalized growth

CCSCCC(N)C(=O)O (stereo unspecified)
inactive: [1] 1.06 | S. cerevisiae deletion strains, locus YHR079C, strain IRE1, hits give low values 1.05 | S. cerevisiae deletion strains, locus YJL095W, strain BCK1, hits give low values 1.04 | S. cerevisiae deletion strains, locus YJR066W, strain TOR1, hits give low values 1.01 | S. cerevisiae deletion strains, locus YLR113W, strain HOG1, hits give low values 1.04 | S. cerevisiae deletion strains, locus YNL183C, strain NPR1, hits give low values 1.02 | S. cerevisiae deletion strains, locus YOR231W, strain MKK1, hits give low values 1.03 | S. cerevisiae deletion strains, locus YPL256C, strain CLN2, hits give low values 1.05

COc1ccc(CNc2ccccc2-c2nc3ccccc3[nH]2)cc1
inactive: S. cerevisiae deletion strains, locus YAL013W, strain DEP1, hits give low values 0.967 | S. cerevisiae deletion strains, locus YBR229C, strain ROT2, hits give low values 0.944 | S. cerevisiae deletion strains, locus YCL061C, strain MRC1, hits give low values 0.941 | S. cerevisiae deletion strains, locus YDL101C, strain DUN1, hits give low values 0.937 | S. cerevisiae deletion strains, locus YDR150W, strain NUM1, hits give low values 0.934 | S. cerevisiae deletion strains, locus YGR078C, strain PAC10, hits give low values 0.952 | S. cerevisiae deletion strains, locus YGR229C, strain SMI1, hits give low values 0.95 | S. cerevisiae deletion strains, locus YHR087W, strain rtc3, hits give low values 0.92 | S. cerevisiae deletion strains, locus YJL187C, strain SWE1, hits give low values 0.978 | S. cerevisiae deletion strains, locus YJR043C, strain POL32, hits give low values 0.957 | S. cerevisiae deletion strains, locus YJR075W, strain HOC1, hits give low values 0.937 | S. cerevisiae deletion strains, locus YLR058C, strain SHM2 (second series), hits give low values 0.956 | S. cerevisiae deletion strains, locus YML094W, strain GIM5, hits give low values 0.882 | S. cerevisiae deletion strains, locus YMR219W, strain ESC1, hits give low values 0.983 | S. cerevisiae deletion strains, locus YMR263W, strain SAP30, hits give low values 0.948 | S. cerevisiae deletion strains, locus YNL128W, strain TEP1, hits give low values 0.917 | S. cerevisiae deletion strains, locus YNL153C, strain GIM3, hits give low values 0.959 | S. cerevisiae deletion strains, locus YNL322C, strain KRE1, hits give low values 0.978 | S. cerevisiae deletion strains, locus YPL055C, strain LGE1, hits give low values 0.797
active: S. cerevisiae deletion strains, locus YDL134C, strain PPH21, hits give low values 0.87 | S. cerevisiae deletion strains, locus YEL061C, strain CIN8, hits give low values 0.861 | [1] 0.431 | S. cerevisiae deletion strains, locus YKL190W, strain CNB1, hits give low values 0.881 | S. cerevisiae deletion strains, locus YLR039C, strain RIC1, hits give low values 0.529 | S. cerevisiae deletion strains, locus YLR085C, strain ARP6, hits give low values 0.514 | S. cerevisiae deletion strains, locus YLR262C, strain YPT6, hits give low values 0.648 | S. cerevisiae deletion strains, locus YMR307W, strain GAS1, hits give low values 0.52 | S. cerevisiae deletion strains, locus YNL298W, strain CLA4 (second series), hits give low values 0.789 | S. cerevisiae deletion strains, locus YNR030W, strain Alg12, hits give low values 0.867 | S. cerevisiae deletion strains, locus YOL006C, strain TOP1, hits give low values 0.57 | S. cerevisiae deletion strains, locus YPL241C, strain CIN2, hits give low values 0.818 | S. cerevisiae deletion strains, locus YPR135W, strain CTF4, hits give low values 0.498 | S. cerevisiae strains, strain wild type, hits give low values 0.881
